# According to PubChem BioAssay:
# Molecular target: Neurogenic locus notch homolog protein 2 (Homo sapiens) (UniProt Q04721)
# Assay: small molecules binding Notch2 protein – biochemical, small-molecule microarray, 635 nm fluorescence, stem cell growth factors, primary screen (AID 1073)
# Settings: higher = more signal
# Neurogenic locus notch homolog protein 2 (Homo sapiens), sequence (Q04721 whole entry, looked up): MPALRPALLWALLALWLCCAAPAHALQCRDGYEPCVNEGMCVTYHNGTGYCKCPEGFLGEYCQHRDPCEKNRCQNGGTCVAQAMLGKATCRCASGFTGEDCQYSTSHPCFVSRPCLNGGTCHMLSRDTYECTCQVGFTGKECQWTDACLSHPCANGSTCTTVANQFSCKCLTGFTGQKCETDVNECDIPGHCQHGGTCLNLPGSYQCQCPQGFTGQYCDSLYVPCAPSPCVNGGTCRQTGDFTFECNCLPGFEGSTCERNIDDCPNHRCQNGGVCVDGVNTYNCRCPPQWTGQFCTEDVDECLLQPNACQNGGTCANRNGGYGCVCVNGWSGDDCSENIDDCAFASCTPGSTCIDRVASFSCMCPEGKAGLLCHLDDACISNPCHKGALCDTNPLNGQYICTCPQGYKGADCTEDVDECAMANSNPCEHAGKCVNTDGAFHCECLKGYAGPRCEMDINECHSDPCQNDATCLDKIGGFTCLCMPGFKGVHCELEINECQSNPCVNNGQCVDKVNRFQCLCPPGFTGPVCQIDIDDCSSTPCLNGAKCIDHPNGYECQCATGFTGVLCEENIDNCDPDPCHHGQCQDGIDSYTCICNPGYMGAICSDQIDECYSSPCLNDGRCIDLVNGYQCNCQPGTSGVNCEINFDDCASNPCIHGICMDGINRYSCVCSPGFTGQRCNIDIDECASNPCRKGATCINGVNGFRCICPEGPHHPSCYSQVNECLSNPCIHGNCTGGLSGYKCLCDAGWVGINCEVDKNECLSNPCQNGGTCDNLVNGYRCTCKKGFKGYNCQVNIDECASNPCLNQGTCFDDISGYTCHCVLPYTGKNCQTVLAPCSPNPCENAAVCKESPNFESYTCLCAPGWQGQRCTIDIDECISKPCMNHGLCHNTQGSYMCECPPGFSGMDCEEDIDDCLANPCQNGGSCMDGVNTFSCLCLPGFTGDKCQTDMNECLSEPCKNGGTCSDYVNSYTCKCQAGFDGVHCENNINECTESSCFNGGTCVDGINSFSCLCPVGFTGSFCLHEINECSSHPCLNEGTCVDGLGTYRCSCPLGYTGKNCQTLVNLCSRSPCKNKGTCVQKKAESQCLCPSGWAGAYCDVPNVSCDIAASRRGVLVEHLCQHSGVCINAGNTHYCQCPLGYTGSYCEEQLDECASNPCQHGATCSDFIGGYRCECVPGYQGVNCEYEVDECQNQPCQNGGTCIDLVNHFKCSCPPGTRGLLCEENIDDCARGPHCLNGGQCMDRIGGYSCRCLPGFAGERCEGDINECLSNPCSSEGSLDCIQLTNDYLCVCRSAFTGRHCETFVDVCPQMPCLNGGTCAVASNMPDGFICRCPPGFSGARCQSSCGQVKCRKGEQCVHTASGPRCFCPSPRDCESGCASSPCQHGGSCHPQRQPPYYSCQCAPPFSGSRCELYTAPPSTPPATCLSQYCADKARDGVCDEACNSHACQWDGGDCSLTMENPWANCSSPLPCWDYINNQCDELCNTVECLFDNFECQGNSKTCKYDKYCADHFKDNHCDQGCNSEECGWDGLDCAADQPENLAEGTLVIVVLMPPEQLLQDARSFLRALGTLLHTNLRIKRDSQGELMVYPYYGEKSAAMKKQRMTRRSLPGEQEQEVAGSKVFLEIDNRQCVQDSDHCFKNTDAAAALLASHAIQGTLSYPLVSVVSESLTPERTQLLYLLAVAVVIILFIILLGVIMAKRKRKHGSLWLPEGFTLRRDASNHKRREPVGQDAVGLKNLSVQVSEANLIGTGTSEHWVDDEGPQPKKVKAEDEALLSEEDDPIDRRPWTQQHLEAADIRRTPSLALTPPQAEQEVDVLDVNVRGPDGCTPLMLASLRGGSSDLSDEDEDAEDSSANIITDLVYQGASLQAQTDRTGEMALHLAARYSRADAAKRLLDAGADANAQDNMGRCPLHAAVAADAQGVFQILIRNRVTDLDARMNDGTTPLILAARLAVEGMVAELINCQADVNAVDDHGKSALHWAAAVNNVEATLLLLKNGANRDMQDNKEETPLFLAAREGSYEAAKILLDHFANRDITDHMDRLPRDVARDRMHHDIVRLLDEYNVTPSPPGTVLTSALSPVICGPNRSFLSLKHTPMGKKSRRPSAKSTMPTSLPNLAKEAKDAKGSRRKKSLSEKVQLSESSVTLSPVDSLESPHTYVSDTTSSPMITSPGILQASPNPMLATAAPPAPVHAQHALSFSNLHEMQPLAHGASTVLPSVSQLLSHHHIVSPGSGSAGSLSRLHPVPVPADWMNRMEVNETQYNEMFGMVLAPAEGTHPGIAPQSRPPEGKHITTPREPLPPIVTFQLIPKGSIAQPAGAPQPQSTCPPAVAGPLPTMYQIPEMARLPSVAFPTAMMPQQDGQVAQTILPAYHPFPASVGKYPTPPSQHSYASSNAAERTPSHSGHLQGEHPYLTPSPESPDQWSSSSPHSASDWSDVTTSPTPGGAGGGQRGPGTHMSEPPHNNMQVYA
row,Structure (SMILES),composite z-score
1,COCCCNC(=O)[C@@]1(Cc2ccccc2)COC(c2ccc(OCCCO)cc2)=N1,0.694
2,COC(=O)[C@]1(Cc2ccccc2CN=[N+]=[N-])N=C(c2ccc(OCCCO)cc2)O[C@@H]1c1ccccc1CN=[N+]=[N-],-0.443
3,O=C1NC(=O)C2C1C=CC(C(O)c1ccc(-c3ccccc3)s1)N2Nc1ccccn1 (stereo not given),1.31
4,C=C(C(=O)CC[C@H](OC(=O)c1cccnc1)c1ccc(OCCO)cc1)C(C)C,0.539
5,Cc1ccc(N2C(=O)c3ccccc3[C@](C)(C(=O)NC(C)C)[C@@H]2c2ccc(CO)cc2)nc1,-1.61
6,CCCCC=C[C@@H](NC(=O)CCc1ccccc1)c1ccccc1,1.11
7,C=CCC(OC(C)=O)[C@@H]1[C@@H](N(Cc2cccc3ccccc23)C(=O)c2ccc(C)cc2)c2cc(OCCCO)ccc2N1C(=O)c1ccc2ccccc2c1 (stereo not given in full),0.145
8,C[C@]12C(=O)N(CCCCCO)[C@@H]3C(=O)N(c4ccc(Cl)cc4)CC=CC31O[C@@H]1/C=C\CCCOC(=O)C12 (stereo not given in full),-0.76
9,O=C1c2ccccc2[C@](Cc2ccccc2I)(C(=O)NCC(F)(F)F)[C@H](c2ccc(CO)cc2)N1Cc1ccccc1,1.39
10,O=C(O)[C@@]1(Cc2ccccc2)COC(c2ccc(OCCCO)cc2)=N1,-0.287
11,COCCCNC(=O)[C@]1(Cc2ccccc2)N=C(c2ccc(OCCCO)cc2)O[C@@H]1c1ccccc1N=[N+]=[N-],1.02
12,COCCOC(=O)N1C(=O)[C@@]2(c3cc(C#Cc4ccc(OC)cc4)ccc31)[C@H](C(=O)N1CCc3cc(OC)c(OC)cc3C1)[C@H]1C(=O)O[C@H](c3ccccc3)[C@H](c3ccccc3)N1[C@@H]2c1ccc(OCCO)cc1,1.22
13,CC(C)NC(=O)[C@@]1(Cc2ccccc2I)c2ccccc2C(=O)N(Cc2ccccc2C(F)(F)F)[C@H]1c1ccc(CO)cc1,0.234
14,COC(=O)[C@@]1(Cc2ccc(OC)cc2)[C@H]2c3cc(C(=O)N(C)C)n(Cc4cc(F)c(F)c(F)c4)c3C[C@H]2CN1C(=O)c1ccccc1,1.74
15,O=C1N(CCS(=O)(=O)c2ccccc2)Cc2ccccc2C[C@@]12COC(c1ccc(OCCCO)cc1)=N2,1.45
16,Cc1ccc(S[C@]2(C(=O)O)CC(=O)N(Cc3ccccc3C(F)(F)F)[C@@H]2c2ccc(CO)cc2)cc1,-1.11
17,O=C1N(CCS(=O)(=O)c2ccccc2)c2ccccc2[C@H]2OC(c3ccc(OCCCO)cc3)=N[C@@]12CCS(=O)(=O)c1ccccc1,1.5
18,CC(C)C(CO)N1C(=O)[C@@H]2[C@H]3C(=O)OCC=C[C@H]3OC23C=CCN(CCN2CCOCC2)C(=O)[C@@H]13 (stereo not given in full),-0.868

row,Structure (SMILES),composite z-score
1,CC(C)(C)OC(=O)CC[C@@]1(C(=O)N2CCCCC2)N=C(c2ccc(OCCCO)cc2)O[C@@H]1c1ccccc1N=[N+]=[N-],1.66
2,CCCCCCC#C[Si](O[C@H](c1ccccc1)c1cn(Cc2cccc(Cl)c2)nn1)(C(C)C)C(C)C,0.631
3,C=CCOC(=O)[C@@H]1[C@H]2C(=O)O[C@H](c3ccccc3)[C@H](c3ccccc3)N2[C@H](c2ccc(OCCOC(=O)[C@@H]3C[C@@H]4C(=O)N5CCC[C@H]5C(=O)N4[C@@H]3c3cccc(OCCO)c3)cc2)[C@@]12C(=O)Nc1ccc(I)cc12,0.115
4,C=CCC(OC(C)=O)[C@@H]1[C@@H](N(Cc2cccc3ccccc23)C(=O)Cc2ccc(F)cc2)c2cc(OCCCO)ccc2N1C(=O)Cc1ccc(OC)cc1 (stereo not given in full),-0.045
5,CO[C@H]1O[C@H](CO)[C@@H](OC(=O)Nc2ccc(C(F)(F)F)cc2)[C@H](OC(=O)Nc2ccccc2)[C@H]1OC(=O)Nc1ccccc1,1.58
6,C=C(COC)C(=O)CC[C@H](OC(=O)c1ccccc1-c1ccccc1C(=O)O)c1ccc(CO)o1,-0.532
7,CC(C)CNC(=O)[C@@]1(C)c2ccccc2C(=O)N(Cc2ccccc2)[C@H]1c1ccc(CO)cc1,-0.762
8,CCC[C@@H]1C[C@@]1(CCC)[C@@H](NC(=O)c1ccco1)c1ccc(Cl)cc1,-0.259
9,[N-]=[N+]=NCc1ccccc1[C@H]1OC(c2ccc(OCCCO)cc2)=N[C@@]1(Cc1ccccc1)C(N)=O,1.05
10,COc1ccc([Si](C)(C)[C@H]2[C@H](CCO)O[C@@]3(C(=O)N(Cc4cccc(N5CCOC5=O)c4)c4ccccc43)[C@@H]2C)cc1,0.849
11,C[N+](C)(C)CCCC[C@@H]1NC(=O)[C@@H]2C[C@H](C(=O)NCCCCCNC(=O)CS)[C@H](c3cccc(OCCO)c3)N2C1=O,0.151
12,COCCOC(=O)N1C(=O)[C@@]2(c3cc(C#CC4(O)CCCCCC4)ccc31)[C@H](C(=O)NC[C@H](O)c1ccccc1)[C@H]1C(=O)O[C@H](c3ccccc3)[C@H](c3ccccc3)N1[C@@H]2c1ccc(OCCO)cc1,0.672
13,COc1cccc(C)c1NC(=O)O[C@H]1[C@H](OC(=O)Nc2ccccc2)[C@H](OC(=O)Nc2ccccc2)[C@@H](OC)O[C@@H]1CO,1.16
14,COC(=O)[C@@]1(Cc2ccccc2)[C@H]2c3cc(C(=O)N4CCCC4)n(Cc4ccccc4)c3C[C@H]2CN1C(=O)c1ccccc1,1.69
15,COc1cc2c(cc1OC)CN(C(=O)[C@@H]1[C@H]3C(=O)O[C@H](c4ccccc4)[C@H](c4ccccc4)N3[C@H](c3ccc(OCCO)cc3)[C@@]13C(=O)Nc1ccc(C#CCCO)cc13)CC2,1.56
16,COc1ccc([Si](C)(C)[C@@H]2[C@@H](CC(=O)N(CCO)Cc3ccccc3)O[C@]3(C(=O)N(C)c4c(Br)cc(C)cc43)[C@H]2C)cc1,-0.561
17,COC(=O)[C@@]1(Cc2ccccc2)[C@H]2c3cc(C(=O)N4CCCC4)n(Cc4ccc(OC(F)(F)F)cc4)c3C[C@H]2CN1C(=O)c1ccccc1,1.72
